Experimental data from PubChem BioAssay AID504834 (National Center for Advancing Translational Sciences (NCATS), 2011).
Screen size: about 320,000 compounds; about 22,000 (6.9%) were called active. Inconclusive results (about 27%) are left out. Calls follow the shape of the dose curve; as a rule, active = well fitted inhibition curve with a large enough effect; inconclusive = small, poorly fitted or top-dose-only effect, or another doubt; inactive = no such curve, though single readings can be large or run the other way. Many of the other results were omitted from the sample, so actives are more common in it than they were.

Assay: Primary qHTS for delayed death inhibitors of the malarial parasite plastid, 96 hour incubation
Conditions: P. falciparum luciferase reporter growth; series mostly up to 28.7 µM; activity change, negative = inhibition: at the top concentration
How it was run: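 Delayed-death screen, second-generation endpoint: infected erythrocytes, 2% hematocrit, 0.05% parasitemia final; 96 hours at 37 C, 5% CO2; luciferase detection reagent; luminescence decrease equals reduced growth.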
% is scaled to controls: 0 for no effect and ±100 for the full control effect; potency is read from the fitted curve at half-maximal effect.

Compound	activity change, negative = inhibition	Potency
N#Cc1ccc(-c2ccc(F)cc2)nc1Sc1ccccc1	-5.08% (inactive)	–
COc1ccc(C2(C)ON(c3ccccc3C(F)(F)F)C2=O)cc1 (stereo unspecified)	–	2.62 µM (active)
Cc1cc(Br)ccc1NC(=O)CN(C)C(=O)CN1C(=O)NC2(CCCC2)C1=O	14.6% (inactive)	–
CC1CSc2nnc(CCc3ccccc3)n21 (stereo unspecified)	-5.11% (inactive)	–
Cc1ccc(C(=O)NCC(=O)O)cc1S(=O)(=O)N1CCCCC1	-3.2% (inactive)	–
Cc1[nH]n(-c2cccc(Cl)c2)c(=O)c1-c1ccc(Cl)cc1	–	0.415 µM (active)
O=C(O)/C=C/c1ccc(OCCCF)cc1	18% (inactive)	–
CCOc1ccc(S(=O)(=O)N2CCCCC2)cc1NC(=O)CN1CCCC1c1cccs1 (stereo unspecified)	–	4.65 µM (active)
CC1CCN(S(=O)(=O)c2ccc(NC(=O)C3CC(=O)N(c4ccccc4)C3)cc2)CC1 (stereo unspecified)	4.87% (inactive)	–
COC(=O)c1cn(-c2ccccc2)nc1-c1cccnc1	–	7.38 µM (active)
NC(=O)c1ccc(Nc2ccc3c(c2)CCC3)c([N+](=O)[O-])c1	-3.89% (inactive)	–
CN(CC(=O)NCCc1ccccn1)S(=O)(=O)c1ccc(Cl)cc1	10% (inactive)	–
CC(=O)Nc1ccc(S(=O)(=O)NC2Cc3ccccc3C2)cc1	3.82% (inactive)	–
CN1CCN(Cc2nc3cc(NC(=O)COc4ccc([N+](=O)[O-])cc4)ccc3n2C)CC1	-17.9% (inactive)	–
Cc1ccc(S(=O)(=O)N2CC(O)C[C@H]2C(=O)OCC(=O)Nc2ccc(N3CCOCC3)cc2)cc1C (stereo partly specified)	-24.5% (inactive)	–
CCCC(O)(c1ccc(OC)cc1)C(CN(C)C)c1ccccc1 (stereo unspecified)	–	14.7 µM (active)
Cc1cc(C)c(S(=O)(=O)N(C)CC(=O)NCC2CCCO2)c(C)c1 (stereo unspecified)	61.1% (inactive)	–
CCOC(=O)C1C(c2ccc(Cl)cc2)NC(=S)NC1(O)C(F)(F)F (stereo unspecified)	7.76% (inactive)	–
CCc1ccc(S(=O)(=O)Nc2cc3c(cc2N2CCCCC2)n(C)c(=O)c(=O)n3C)cc1	12.4% (inactive)	–
COC(=O)[C@@H](Cc1ccccc1)NC(=O)NCCc1ccccc1	25.5% (inactive)	–
O=c1ccc2cc(S(=O)(=O)Nc3ccccc3F)ccc2o1	-5.54% (inactive)	–
COc1ccc(NC(=O)CN(C)C(=O)c2ccc(COc3ccccc3)o2)cc1	-4.52% (inactive)	–
Cn1nccc1C(=O)N1CCCC(C(=O)c2ccc(Oc3ccccc3)cc2)C1 (stereo unspecified)	–	2.94 µM (active)
O=C(Cc1ccc(-n2c(=O)[nH]c3ccccc3c2=O)cc1)N1CCN(c2cccc(Cl)c2)CC1	6.21% (inactive)	–
CC(=O)Nc1ccc(NC(=O)CCN2C(=O)C3CC=CCC3C2=O)cc1 (stereo unspecified)	7.9% (inactive)	–
COc1ccc(C2Nc3ccccc3C(=O)N2Cc2ccccc2)cc1Cn1nnc2ccccc21 (stereo unspecified)	–	3.29 µM (active)

Compound	activity change, negative = inhibition	Potency
O=C(NCc1ccccc1Cl)C1CCN(S(=O)(=O)c2cccc3nonc23)CC1	-7.24% (inactive)	–
CC1CCCCN1CCCNc1ccc(C(CC(N)=O)NC(=O)c2ccccc2)cc1[N+](=O)[O-] (stereo unspecified)	-34.8% (inactive)	–
O=C(Cn1nc(Cc2cccnc2)c2ccccc2c1=O)NCC1CCCO1 (stereo unspecified)	–	9.28 µM (active)
C/C=C(/C)C(=O)Nc1cccc(C2=NOC3(C2)C[C@@H](C(N)=O)N(C(=O)C2(C)CC2)C3)c1 (stereo partly specified)	70.1% (inactive)	–
CCOc1cc(/C=C2\C(=N)N3N=C(C)SC3=NC2=O)ccc1OCCOc1ccccc1	5.34% (inactive)	–
O=C(NCc1ccccn1)C1CCN(S(=O)(=O)c2ccc(Br)cc2)CC1	21.9% (inactive)	–
COc1ccc(S(=O)(=O)N2CCN(C(=O)c3cccs3)CC2)cc1OC	43.7% (inactive)	–
CC(=O)N1c2ccc(S(=O)(=O)N3CCCC(C(=O)Nc4cccc(F)c4)C3)cc2CC1C (stereo unspecified)	–	11.7 µM (active)
CCOC(=O)C1(S(=O)(=O)c2ccccc2)CCN(Cc2ccccc2)CC1	-0.502% (inactive)	–
COCC1CCN(C(=O)CCc2nnc(C3(c4ccc(Cl)cc4)CCC3)o2)C1 (stereo unspecified)	-0.798% (inactive)	–
Nc1ccn(C2CC(O)C(CO)O2)c(=O)n1 (stereo unspecified)	60.4% (inactive)	–
CCOC(=O)C1CCN(C(=O)Nc2cccc(OC)c2)CC1	8.91% (inactive)	–
CCN(CC)C(=O)CC1(c2ccccc2OC)CCOC(C(C)C)C1 (stereo unspecified)	–	11.7 µM (active)
O=S(=O)(c1cnccc1N1CCN(/N=C/c2ccc(Br)cc2)CC1)N1CCCCC1	123% (inactive)	–
Cc1cnc(CN(C)C(=O)C2CCC(=O)N(CCc3cccc(F)c3)C2)[nH]1 (stereo unspecified)	-11.6% (inactive)	–
O=C(NCc1ccncc1)c1cccc(NS(=O)(=O)c2ccc(F)c(F)c2)c1	-14.9% (inactive)	–
CC(=O)Nc1ccc(S(=O)(=O)N2CCN(S(=O)(=O)c3cccs3)CC2)cc1	-14.8% (inactive)	–
CCOC(=O)c1c(NC(=O)CN2C(=O)NC3(CCC(C)CC3)C2=O)sc(C)c1CC (stereo unspecified)	0% (inactive)	–
COc1cccc(C2CC(c3cccs3)=NN2C(=O)CSC2=NCCS2)c1OC (stereo unspecified)	–	6.57 µM (active)
O=C(CN1CCN(c2ccc(Cl)cc2)CC1)c1ccccc1	-0.965% (inactive)	–
COC(=O)c1ccc(CSc2nnc(NC(C)C)s2)cc1	-3.42% (inactive)	–
O=C(NN1C(=O)C2C3C=CC(O3)C2C1=O)c1ccncc1 (stereo unspecified)	31.8% (inactive)	–
N#CCc1ccc(NC(=O)c2ccccc2C(=O)Nc2ccc(CC#N)cc2)cc1	16.3% (inactive)	–
O=C(CNc1ccc(F)cc1F)NC(=O)NCc1ccco1	11.3% (inactive)	–
O=C1CCC(C(=O)N2CCC(O)(c3ccccc3)CC2)CN1CCc1ccccc1 (stereo unspecified)	31.1% (inactive)	–
CCCNC(=O)c1ccccc1NC(=O)CSCc1ccc(OC)cc1	3.51% (inactive)	–

Compound	activity change, negative = inhibition	Potency
O=C(COC(=O)c1ccc(S(=O)(=O)Nc2ccccc2)cc1)NCC1CCCO1 (stereo unspecified)	0% (inactive)	–
CCN1CCN(c2nc3c(c(=O)[nH]2)CCC3)CC1	8.13% (inactive)	–
CNS(=O)(=O)c1cccc(C(=O)NCC2CCCCC2)c1	17.8% (inactive)	–
CC(=O)Nc1c2c(nn1-c1cccc(C)c1)CSC2	20.2% (inactive)	–
CCOC(=O)c1c(C)[nH]c(C(=O)OCC(=O)N2CCCC2=O)c1C	7.24% (inactive)	–
COc1cc(C(=O)NNC(=O)CN2C(=O)NC3(CCCC3)C2=O)cc(OC)c1OC	-17.8% (inactive)	–
Cc1cc2ncn(CCCCOc3ccccc3)c2cc1C	–	14.7 µM (active)
O=C(Nc1ccccc1)C1CC(=O)n2c(nc3ccccc32)N1 (stereo unspecified)	16.1% (inactive)	–
O=C(N/N=C/c1ccccn1)c1cccc(NC(=O)c2ccc(Cl)cc2)c1	34.1% (inactive)	–
CCCCn1c(N)c(N(CCOC)C(=O)c2cccc(S(=O)(=O)N(C)c3ccccc3)c2)c(=O)[nH]c1=O	-3.71% (inactive)	–
CCOC(=O)Nc1ccc2c(c1)N(C(=O)CCCl)c1ccccc1[S@]2=O	-14.6% (inactive)	–
O=C(CCCN1C(=O)/C(=C\c2ccco2)SC1=S)Nc1cccc2ccccc12	10.4% (inactive)	–
CCn1c(CC(=O)Nc2ccccc2)nnc1SCC(=O)N1CCOCC1	8.31% (inactive)	–
CN(C(=O)C1CCN(c2ncnc3c2nc2n3CCCCC2)CC1)C1CCCCC1	1.7% (inactive)	–
Cn1c(CC(=O)Nc2ccc(F)cc2)nnc1SCC(=O)NC1CCCCC1	-8.17% (inactive)	–
Cc1c(C(=O)N/N=C/c2ccccc2)[nH]c2c([N+](=O)[O-])cccc12	0% (inactive)	–
COc1ccc(C2CC(=O)NC(=O)C2)cc1	31.5% (inactive)	–
CC(NC(=O)Nc1cccc([N+](=O)[O-])c1)c1ccc2c(c1)OCO2 (stereo unspecified)	–	2.08 µM (active)
CC(=O)Nc1ccc(OCC(O)CN2CCN(c3ccccc3Cl)CC2)cc1 (stereo unspecified)	–	3.7 µM (active)
C(=C\c1ccccc1)/CSc1nnc(-c2cccnc2)n1Cc1ccco1	–	10.4 µM (active)
CC(=O)Nc1ccc(NC(=O)COc2ccccc2C(=O)Nc2cccc(Cl)c2Cl)cc1	-7.49% (inactive)	–
CC1CCCCC1NC(=O)COC(=O)Cc1ccc(Cl)cc1 (stereo unspecified)	7.06% (inactive)	–
CCOc1ccccc1N1C(=O)CC(Sc2nccc(C)n2)C1=O (stereo unspecified)	-19.9% (inactive)	–
Oc1ccc(Br)cc1/C=N/Nc1ccccn1	-4.24% (inactive)	–
Cc1nc2sccn2c(=O)c1S(=O)(=O)NCCc1ccccc1	0% (inactive)	–
C#Cc1ccc([C@@H]2C=C(C(=O)O)O[C@H](OCCCCO)C2)cc1	60.2% (inactive)	–

Compound	activity change, negative = inhibition	Potency
CC(Sc1nnc(-c2ccccc2F)n1C1CC1)C(N)=O (stereo unspecified)	-6.75% (inactive)	–
COc1ccccc1/C=C/C=N/NC(=O)CN1CCN(Cc2ccccc2)CC1	-12.1% (inactive)	–
CCOC(=O)C1CCN(C(=O)C2CCN(S(=O)(=O)N3CCCC3)CC2)CC1	–	6.57 µM (active)
C/C(=N/NC(=O)c1ccc(Br)o1)c1ccc(C)o1	-27.2% (inactive)	–
O=C(O)CN1CCN(C(c2ccccc2)c2ccccc2)CC1	-16% (inactive)	–
C=CCNc1ncnc2ccc(Br)cc12	-11.7% (inactive)	–
CCCCNC(=O)N(O)C1N(/N=C/c2ccc(N(C)C)cc2)C(=S)SC1(C)C (stereo unspecified)	-22.9% (inactive)	–
CCOC(=O)CSc1nc2ccc(C)cc2[nH]1	–	13.1 µM (active)
CCCNC(=O)c1ccc(N2CCC3(CC2)CC(c2cccc(Br)c2)=NO3)c(NC(=O)c2ccco2)c1	–	0.37 µM (active)
C[C@H]1CCC(=O)N([C@H](CSc2ccccc2)Cc2ccccc2)CC1	–	11.7 µM (active)
S=C(NCCC1=CCCCC1)Nc1ccccc1	–	0.586 µM (active)
Cc1cccc(NC(=O)c2cc([N+](=O)[O-])ccc2N2CCN(C)CC2)c1	0% (inactive)	–
COc1ccc(N2C(=O)c3ccccc3NC2c2ccc(OC)c(CN3CCOCC3)c2)cc1 (stereo unspecified)	316% (inactive)	–
Cc1cccc(NC(=O)COc2ccccc2C)n1	–	2.33 µM (active)
COc1ccccc1-n1c(-c2cc(-c3ccco3)[nH]n2)n[nH]c1=S	1.29% (inactive)	–
Cc1ccc(C(=O)CSc2ccccc2C(=O)O)cc1	188% (inactive)	–
Cc1ccc(OCCC(=O)OCC(=O)N2c3ccccc3NC(=O)C2(C)C)cc1	-1.08% (inactive)	–
CN(C)c1ccc(C2N(C)C(=O)c3ccccc3N2C)cc1 (stereo unspecified)	0% (inactive)	–
CCOc1ccccc1NC(=O)C1CCC(CNc2c(N3CCOCC3)c(=O)c2=O)CC1 (stereo unspecified)	-10.4% (inactive)	–
Cc1cccc(OCCNC(=O)CSc2ccc(C(F)(F)F)cc2[N+](=O)[O-])c1	331% (inactive)	–
COc1cc(OC)cc(C(=O)NCC(=O)N2CCCCCCC2)c1	-16.6% (inactive)	–
Cn1c(SCC(=O)NC2CCCCC2)nnc1-c1ccc(N)cc1	31.1% (inactive)	–
COc1cc(CN2CCC(n3nccc3NC(=O)CCCc3ccccc3)CC2)ccc1O	15.5% (inactive)	–
